# PubChem BioAssay (NCATS)
# Results filed as inconclusive are left out. Where a call stands in place of a potency, no number is given. Unmarked numbers belong to inactive results. Active and inactive are the calls of the source. The call rests on the fitted dose curve; in most records, active means well fitted curve in the direction sought with a large enough effect; inconclusive means small, poorly fitted or top-dose-only effect, or another doubt; inactive means no such curve, though single readings can be large; an effect the other way counts as inactive or inconclusive.
# Experiments:
# [1] = tested on: MKL-1; assay: qHTS assay to identify novel small-molecules to repurpose for Merkel cell carcinoma treatment (AID 1296009); details: MCC and control cell lines, CellTiter-Glo viability, 72 h; series mostly up to 46 µM; further: nearly all actives have a fitted effect of over 60% in size
# In short: (§1)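 Cell viability measured by CellTiter-Glo following 72 hr compound treatment at 37 degree celsius, with NPC and MIPE libraries tested in 8- and 11-point concentration series.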
# [2] = tested on: WaGa; assay: as above; details: MCC and control cell lines, CellTiter-Glo viability, 72 h; series mostly up to 46 µM
# In short: as §1
# [3] = tested on: MKL-2; assay: as above; details: MCC and control cell lines, CellTiter-Glo viability, 72 h; series mostly up to 46 µM
# In short: as §1
# [4] = tested on: CAOV3; assay: Primary qHTS to identify gynecologic anti-cancer compounds using libraries of approved drugs and bioactive compounds (AID 1345084); details: Gynecologic cancer cell panel viability, ATPlite luminescence, 48 h; series mostly up to 57.5 µM; further: nearly all actives have a fitted effect of over 55% in size
# In short: (§2)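 Cells, 1,000 per well, were allowed to settle for 16 h at 37 C before compound addition. Five concentrations were tested for 48 h, and viability was read by ATPlite luminescence after 15 min at room temperature.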
# [5] = tested on: CASKI; assay: as above; details: Gynecologic cancer cell panel viability, ATPlite luminescence, 48 h; series mostly up to 57.5 µM
# In short: as §2
# [6] = tested on: Es-2; assay: as above; details: Gynecologic cancer cell panel viability, ATPlite luminescence, 48 h; series mostly up to 57.5 µM
# In short: as §2
# [7] = tested on: HeLa; assay: as above; details: Gynecologic cancer cell panel viability, ATPlite luminescence, 48 h; series mostly up to 57.5 µM
# In short: as §2
# [8] = tested on: UISO; assay: qHTS assay to identify novel small-molecules to repurpose for Merkel cell carcinoma treatment (AID 1296009); details: MCC and control cell lines, CellTiter-Glo viability, 72 h; series mostly up to 46 µM; further: nearly all actives have a fitted effect of over 60% in size
# In short: as §1
# [9] = tested on: C33A; assay: Primary qHTS to identify gynecologic anti-cancer compounds using libraries of approved drugs and bioactive compounds (AID 1345084); details: Gynecologic cancer cell panel viability, ATPlite luminescence, 48 h; series mostly up to 57.5 µM; further: nearly all actives have a fitted effect of over 55% in size
# In short: as §2
# [10] = tested on: NIH3T3; assay: qHTS assay to identify novel small-molecules to repurpose for Merkel cell carcinoma treatment (AID 1296009); details: MCC and control cell lines, CellTiter-Glo viability, 72 h; series mostly up to 44.8 µM; further: nearly all actives have a fitted effect of over 60% in size
# In short: as §1
# Potency means the concentration at half of the fitted maximal effect.
smiles,measurement,setting,value
COc1cc(CNC(=O)CCCCC=CC(C)C)ccc1O,Potency,[1],inactive
same,Potency,[2],inactive
CCc1cc(-c2n[nH]c(C)c2-c2ccc3c(c2)OCCO3)c(O)cc1O,Potency,[3],inactive
Cc1nn(Cc2ccccc2Cl)c(C)c1CN(C)CC(O)COc1ccc(Cl)cc1 (stereo not given),Potency,[1],inactive
same,Potency,[2],inactive
Fc1ccc(CNc2ncnc3ccc(F)cc23)cc1,Potency,[3],inactive
same,Potency,[4],inactive
same,Potency,[5],inactive
same,Potency,[6],inactive
same,Potency,[7],inactive
CN1CCC(COc2cnc(-c3cccc(Cn4nc(-c5cccc(C#N)c5)ccc4=O)c3)nc2)CC1,Potency,[8],inactive
same,Potency,[2],inactive
same,Potency,[9],inactive
same,Potency,[5],inactive
same,Potency,[6],inactive
same,Potency,[7],inactive
CCOC(=O)[C@@H](N)CCC(=O)N[C@@H](CSCc1ccccc1)C(=O)N[C@@H](C(=O)OCC)c1ccccc1,Potency,[8],inactive
same,Potency,[2],inactive
O=C(CCCN1CCN(c2ccc(F)cc2)CC1)NC1c2ccccc2CSc2ccccc21 (stereo not given),Potency,[9],inactive
same,Potency,[4],inactive
same,Potency,[5],inactive
same,Potency,[6],inactive
same,Potency,[7],inactive
CCCCC(F)(F)[C@@]1(O)CC[C@H]2[C@H](CC(=O)[C@@H]2CCCCCCC(=O)O)O1,Potency,[9],inactive
same,Potency,[4],inactive
same,Potency,[5],inactive
same,Potency,[6],inactive
same,Potency,[7],inactive
CCC(C)SSc1ncc[nH]1 (stereo not given),Potency,[3],16.6 µM (active)
same,Potency,[2],23.5 µM (active)
C=CC(=O)Nc1cccc(Sc2nc(Nc3ccc(N4CCN(C)CC4)cc3)ncc2Cl)c1,Potency,[6],inactive
CC[C@H](CC#N)OC(=O)N[C@@H](C)c1cccc(NC(=O)Nc2ccc(-c3cnco3)c(OC)c2)c1,Potency,[4],inactive
same,Potency,[6],1.78 µM (active)
Cc1csc(-c2nnc(Nc3ccc(Oc4ncccc4-c4ccnc(N)n4)cc3)c3ccccc23)c1,Potency,[8],inactive
same,Potency,[2],0.0118 µM (active)
same,Potency,[9],inactive
same,Potency,[5],inactive
same,Potency,[7],inactive
C[C@@]1(C(=O)Nc2ccc(F)nc2)CCCN1c1nc(Nc2cc(C3CC3)[nH]n2)c2cccn2n1,Potency,[10],4.61 µM (active)
same,Potency,[8],0.0833 µM (active)
same,Potency,[2],3.32 µM (active)
same,Potency,[9],inactive
same,Potency,[5],14.1 µM (active)
same,Potency,[6],inactive
same,Potency,[7],3.98 µM (active)
CN(C)CCCNC(=O)c1ccc(-c2cc(O)c3ncccc3c2)cc1,Potency,[9],inactive
same,Potency,[4],inactive
same,Potency,[5],inactive
same,Potency,[6],inactive
same,Potency,[7],inactive
O[C@@H](COc1cccc2ncccc12)CN1CCN(C2c3ccccc3[C@@H]3[C@H](c4ccccc42)C3(F)F)CC1 (stereo not given in full),Potency,[10],inactive
same,Potency,[9],inactive
same,Potency,[4],inactive
same,Potency,[5],inactive
same,Potency,[6],inactive
same,Potency,[7],inactive
CNC(=O)c1c(-c2ccc(F)cc2)oc2cc(N(CCO)S(C)(=O)=O)c(C3CC3)cc12,Potency,[9],inactive
same,Potency,[4],inactive
same,Potency,[5],inactive
same,Potency,[6],inactive
same,Potency,[7],inactive
Cc1ccc(C(=O)N(CCCN)[C@@H](c2nc3cc(Cl)ccc3c(=O)n2Cc2ccccc2)C(C)C)cc1,Potency,[8],inactive
CCCCC[C@H](O)C=C[C@H]1[C@H](O)CC(=O)[C@H]1CC=CCCCC(=O)O,Potency,[3],16.6 µM (active)
same,Potency,[9],inactive
same,Potency,[4],inactive
same,Potency,[5],inactive
same,Potency,[6],inactive
same,Potency,[7],inactive
COc1c(C)c2c(c(O)c1CC=C(C)CCC(=O)OCCN1CCOCC1)C(=O)OC2,Potency,[3],1.32 µM (active)
same,Potency,[2],2.64 µM (active)
Cc1[nH]c(C=C2C(=O)Nc3ccc(S(=O)(=O)N(C)c4cccc(Cl)c4)cc32)c(C)c1C(=O)N1CCN(C)CC1,Potency,[3],20.9 µM (active)
same,Potency,[2],20.9 µM (active)
C[C@@H]1CCO[C@H]2Cn3cc(C(=O)NCc4ccc(F)cc4F)c(=O)c(O)c3C(=O)N12,Potency,[8],inactive
CCNC(=O)c1noc(-c2cc(C(C)C)c(O)cc2O)c1-c1ccc(CN2CCOCC2)cc1,Potency,[3],inactive
same,Potency,[8],0.166 µM (active)
same,Potency,[4],inactive
N#CC(c1ccc(Cl)cc1)c1c(Cl)cc(-n2ncc(=O)[nH]c2=O)cc1Cl (stereo not given),Potency,[8],inactive
same,Potency,[2],13.2 µM (active)
Oc1cc(O)cc(C=Cc2ccc(O)c(O)c2)c1,Potency,[2],18.7 µM (active)
COc1ccc2nc3cc(Cl)ccc3c(Nc3cc(CN4CCCC4)c(O)c(CN4CCCC4)c3)c2n1,Potency,[8],inactive
same,Potency,[2],18.7 µM (active)
CN1CC(=O)NC1=NC(=O)Nc1cccc(Cl)c1,Potency,[8],inactive
same,Potency,[2],inactive
CC1(COc2ccc3c(c2)ncn3-c2ccc3cccc(N4CCC(N)CC4)c3n2)COC1,Potency,[3],18.7 µM (active)
same,Potency,[6],28.2 µM (active)
same,Potency,[7],20 µM (active)
CN(C)CCOc1cc(-c2cn[nH]c2)ccc1NC(=O)C1COc2ccccc2O1 (stereo not given),Potency,[9],inactive
same,Potency,[4],inactive
same,Potency,[5],inactive
same,Potency,[6],inactive
same,Potency,[7],inactive
COc1cc2nccc(Oc3ccc(NC(=O)Nc4cc(C)on4)c(Cl)c3)c2cc1OC,Potency,[2],23.5 µM (active)
O=C(Nc1ccc(OC(F)(F)F)cc1)c1sccc1NCc1ccnc2ccccc12,Potency,[9],inactive
same,Potency,[4],inactive
same,Potency,[5],inactive
same,Potency,[6],inactive
same,Potency,[7],inactive
Cc1cc(-c2ncc(CC(=O)Nc3ccc(-c4cnccn4)cn3)cc2C)ccn1,Potency,[4],inactive
same,Potency,[5],inactive
same,Potency,[7],inactive
